# Many of the other results were omitted from the sample, so hits are more common in it than they were.
# TbPYK inhibitor: qHTS of Trypanosoma Brucei Inhibitors; hit rate 0.12% among 410,000; pyruvate kinase (Trypanosoma brucei), Q57TT1; Potency, µM (top dose mostly 76.8 µM), without a hit: at the top dose activity, negative = inhibition, actives largely listed as inhibitors; AID 624173, 2012; TbPYK enzyme, Kinase-Glo Plus ATP luminescence, 45 min; note: potency is the fitted concentration of half-maximal effect; % is set by controls: 0 for no effect and ±100 for the full control effect; nearly all actives have a fitted effect of over 50% in size
#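 Luminescence from Kinase-Glo Plus, added after a 45-minute room-temperature reaction, served as the end-point read-out. The enzyme and substrate were preincubated with compound before ADP (130 uM final) initiated turnover. Concentration-effect curves came from normalized qHTS data.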
# Shiga inhibitor: A qHTS for Small Molecule Inhibitors of Shiga Toxin | Vero cells, Shiga toxin protein synthesis inhibition reporter | inhibition, % at 38.7 µM | hit rate 9.2% among 290,000 | AID 2315, 2010; in the data active = inhibition mostly above about 28%, no sharp cut-off; inactive = mostly below about 43%; note: 0% is about no effect
# CHX counter: Cycloheximide Counterscreen for Small Molecule Inhibitors of Shiga Toxin. max response, %. AID 2314, 2010. cell reporter, cycloheximide protein synthesis inhibition counterscreen. hit rate 12% among 300,000; in the data active = max response mostly above about 13%, no sharp cut-off; inactive = mostly below about 14%; note: read at 38.3 µM for the half of the compounds with a filed dose; 0% is about no effect
# Giardia FBPA inh-1: qHTS Assay for Inhibitors of Fructose-1,6-bisphosphate Aldolase from Giardia Lamblia | Potency, µM (highest dose often 59.6 µM), for the others: top-dose activity, negative = inhibition, usual class: inhibitors | AID 2451, 2010 | purified Giardia FBPA | hit rate 0.71% among 290,000; note: potency is the fitted concentration of half-maximal effect; % is set by controls: 0 for no effect and ±100 for the full control effect; nearly all actives have a fitted effect of over 55% in size
#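 Giardia FBPA (40 nM reagent) was preincubated 10 min at RT with compound (up to 57.5 uM final), then substrate plus GAPDH/TPI/NAD/arsenate coupling system with diaphorase/resazurin was added; resorufin fluorescence (525/598 nm) was read after 20 min.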
# RE007 growth inh: qHTS Assay for Inhibitors of the HIV-1 protein Vpr | S. pombe RE007 Vpr strain, BacTiter-Glo ATP luminescence, 24 h | Potency, µM (series often up to 92.2 µM), for the others: top-dose activity change, negative = less growth, most hits filed as inhibitors | hit rate 0.21% among 360,000 | AID 651644, 2012; active = well fitted falling curve with a large enough effect; inconclusive = small, poorly fitted or top-dose-only effect; inactive = no such curve, though single readings can be large or run the other way; note: potency is the fitted concentration of half-maximal effect; % is set by controls: 0 for no effect and ±100 for the full control effect; nearly all actives have a fitted effect of over 50% in size
#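 Fission yeast RE007 carrying one integrated HIV-1 vpr copy, seeded at OD 0.01 in PMG+AL medium with 23 nL pinned compound. Grown 24 h at 30 degrees; viability read by BacTiter-Glo luminescence after 5 min.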
# LmPK inh: qHTS Assay for Inhibitors of Leishmania Mexicana Pyruvate Kinase (LmPK). AID 1721, 2009. Potency, µM (doses to about 57.5 µM), without a hit: at the highest dose activity change, negative = inhibition, hits mostly inhibitors. hit rate 0.37% among 290,000. Q27686. purified LmPK, Kinase-Glo ATP luminescence, 1 h; note: potency is the fitted concentration of half-maximal effect; % is set by controls: 0 for no effect and ±100 for the full control effect
# Target sequence (Q27686 whole entry, looked up): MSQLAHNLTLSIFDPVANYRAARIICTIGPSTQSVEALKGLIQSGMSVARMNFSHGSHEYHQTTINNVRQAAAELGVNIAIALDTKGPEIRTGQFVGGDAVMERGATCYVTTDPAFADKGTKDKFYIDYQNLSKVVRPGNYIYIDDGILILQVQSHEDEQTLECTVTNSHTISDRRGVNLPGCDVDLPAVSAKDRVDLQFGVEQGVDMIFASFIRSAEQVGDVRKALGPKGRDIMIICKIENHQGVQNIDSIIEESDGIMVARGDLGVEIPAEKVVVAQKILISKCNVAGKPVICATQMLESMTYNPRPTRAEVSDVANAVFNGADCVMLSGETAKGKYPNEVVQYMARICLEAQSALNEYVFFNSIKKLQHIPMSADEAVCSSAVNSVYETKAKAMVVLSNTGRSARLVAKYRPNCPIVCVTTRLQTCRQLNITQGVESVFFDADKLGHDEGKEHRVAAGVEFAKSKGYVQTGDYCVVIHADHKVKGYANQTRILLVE
#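 Kinase-Glo luminescence read after 1 h RT reaction of 0.1 nM LmPK with 0.5 mM PEP and 0.1 mM ADP. Activity scaled between uninhibited and enzyme-free controls.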
# Giardia growth: qHTS Assay for Inhibitors of Fructose-1,6-bisphosphate Aldolase from Giardia Lamblia: Giardia lamblia growth inhibition. shares compounds with Giardia FBPA inh-1. Giardia lamblia trophozoite growth inhibition. Potency, µM (highest dose often 57.5 µM), for inactives: at the highest dose activity change, negative = inhibition, hits mostly inhibitors. hit rate 5% among 1,500. AID 2785, 2010;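 note: potency is the fitted concentration of half-maximal effect; trophozoites exposed to compound for 48 h at 37 °C; % is set by controls: 0 for no effect and ±100 for the full control effect; nearly all actives have a fitted effect of over 70% in size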
# Mammalian tox: qHTS Assay for Inhibitors of Fructose-1,6-bisphosphate Aldolase from Giardia Lamblia: Mammalian cellular toxicity; shares compounds with Giardia FBPA inh-1; mammalian cell viability counter-screen, qHTS; Potency, µM (titrated, usually from 57.5 µM), without a hit: at the top dose viability change, negative = toxicity, most hits filed as inhibitors; hit rate 4% among 1,500;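 note: Chinese hamster ovary cells used as mammalian cytotoxicity surrogate; viability measured as cellular ATP by luminescence; potency is the fitted concentration of half-maximal effect; compound exposure lasted 48 h before reading; % is set by controls: 0 for no effect and ±100 for the full control effect; nearly all actives have a fitted effect of over 60% in size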
# Giardia FBPA inh-2: qHTS Assay for Inhibitors of Fructose-1,6-bisphosphate Aldolase from Giardia Lamblia: Primary screen confirmation | shares compounds with Giardia FBPA inh-1 | purified Giardia aldolase enzyme activity, qHTS | Potency, µM (series often up to 57.5 µM), inactives show top-dose activity change, negative = inhibition, actives largely listed as inhibitors | hit rate 5% among 1,500; note: potency is the fitted concentration of half-maximal effect; % is set by controls: 0 for no effect and ±100 for the full control effect; nearly all actives have a fitted effect of over 45% in size
# Rabbit FBPA inh: qHTS Assay for Inhibitors of Fructose-1,6-bisphosphate Aldolase from Giardia Lamblia: Rabbit FBPA Selectivity | shares compounds with Giardia FBPA inh-1 | Rabbit muscle FBPA enzyme inhibition, selectivity counter-screen | Potency, µM (top dose mostly 57.5 µM), for the others: top-dose activity, negative = inhibition, usual class: inhibitors | hit rate 4% among 1,500; note: potency is the fitted concentration of half-maximal effect; % is set by controls: 0 for no effect and ±100 for the full control effect; nearly all actives have a fitted effect of over 60% in size
# Target sequence (P00883 whole entry, looked up): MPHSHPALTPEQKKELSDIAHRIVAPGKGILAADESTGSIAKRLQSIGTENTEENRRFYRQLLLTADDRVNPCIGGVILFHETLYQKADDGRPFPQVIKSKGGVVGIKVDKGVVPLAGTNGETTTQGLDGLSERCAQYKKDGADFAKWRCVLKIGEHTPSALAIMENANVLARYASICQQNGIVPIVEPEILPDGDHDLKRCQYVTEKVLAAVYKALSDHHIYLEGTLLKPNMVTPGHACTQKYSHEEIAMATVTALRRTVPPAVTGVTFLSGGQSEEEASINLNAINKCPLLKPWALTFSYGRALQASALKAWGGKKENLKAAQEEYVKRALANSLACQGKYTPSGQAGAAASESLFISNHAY
# GAPDH coupling: qHTS Assay for Inhibitors of Fructose-1,6-bisphosphate Aldolase from Giardia Lamblia: Coupling assay counterscreen confirmation. shares compounds with Giardia FBPA inh-1. GAPDH coupling enzyme counterscreen, biochemical, qHTS. Potency, µM (highest dose often 57.5 µM), for inactives: at the highest dose activity change, negative = inhibition, actives largely listed as inhibitors. hit rate 6% among 1,500; note: potency is the fitted concentration of half-maximal effect; % is set by controls: 0 for no effect and ±100 for the full control effect; nearly all actives have a fitted effect of over 55% in size
# The depositor's hits bear a star; u = inconclusive; x = no result shown; [ ] = remark or other dose. Unless noted, calls come from the whole dose curve; as a rule, active = well fitted curve in the direction sought with a large enough effect; inconclusive = small, poorly fitted or top-dose-only effect, or another doubt; inactive = no such curve, though single readings can be large; an effect the other way counts as inactive or inconclusive.
SMILES,TbPYK inhibitor,Shiga inhibitor,CHX counter,Giardia FBPA inh-1,RE007 growth inh,LmPK inh,Giardia growth,Mammalian tox,Giardia FBPA inh-2,Rabbit FBPA inh,GAPDH coupling
Cc1sc2ncn(/N=C/c3cn(-c4ccccc4)nc3-c3ccccc3)c(=O)c2c1C,x,6,6,x,x,x,x,x,x,x,x
Cc1c(N=C2C=C(Br)C(=O)C(Br)=C2)c(=O)n(-c2ccccc2)n1C,-29%,15,5,14µM*,u,u,-12%[10.4 µM],0%,u,-27%,u
CC(C(=O)Nc1cccc([N+](=O)[O-])c1)[n+]1ccccc1 (stereo not given),0%,12,0,16µM*,11%,9%,u,8%,5%,0%,17%
COc1ccc(CN2CCN(Cc3ccccc3OC)CC2)cc1,6%,-6,-5,14µM*,-28%,-2%,-25%,-2%,6%,4%,15%
Cc1cc(C)nc(/N=C(\N)Nc2ccc(C)c([N+](=O)[O-])c2)n1,2%,-8,-4,-2%,1%,1%,x,x,x,x,x
COc1ccccc1CN1CCN(C(=O)COc2ccc3ccccc3c2)CC1,-1%,-1,13,20µM*,-23%,0%,11%[10.4 µM],7%,-2%,15%,1%
O=C(NC(=S)Nc1ncccn1)c1ccccc1Cl,-4%,53,1,3.5µM*,-26%,-5%,u,0%,2%,7%,0%
Cc1ccc(Nc2nc(NCCO)c3ccccc3n2)cc1C,1%,x,10,25µM*,-20%,-3%,4%[10.4 µM],u,-2%,4%,-16%
COc1cc(OC)cc(C(=O)NC(=S)N2C[C@H]3C[C@H](C2)c2cccc(=O)n2C3)c1,-9%,3,-3,11µM*,-1%,-1%,18%,12%,6%,-2%,13%
S=C(NCCc1ccccc1)Nc1c(Cl)cccc1Cl,-16%,14,1,10µM*,-11%,11%,-10%[38.3 µM],-30%,u,u,u
COC(=O)c1sc(NC(=O)c2c(C)noc2C)nc1C,3%,8,2,x,8%,-10%,x,x,x,x,x
COc1cc(C2C(C(=O)Nc3ccccc3)=C(C)Nc3nnnn32)cc(OC)c1OC (stereo not given),6%,x,x,x,x,x,x,x,x,x,x
CC(=O)N1CCN(CC(O)COc2ccc(Br)cc2)CC1 (stereo not given),13%,-5,-2,28µM*,0%,1%,u,8%,4%,13%,2%
NNC(=S)NC1CCS(=O)(=O)C1 (stereo not given),-3%,-1,1,18µM*,38%,3%,29%,11%,-3%,12%,2%
COc1ccc(/C=C2\C(=O)NCC(=O)N2C)cc1,-8%,-5,-3,4%,64%,-1%,x,x,x,x,x
O=C(NCCc1ccc(Cl)cc1)c1ccc2nc(Cc3ccccc3)oc2c1,1%,x,x,x,x,x,x,x,x,x,x
CCCCN(C)S(=O)(=O)c1ccc(C(=O)Nc2nnc(C3=COCCO3)o2)cc1,2%,-17,-3,18µM*,-2%,1%[11.5 µM],u,14%,5%,1%,3%
COc1ccc(C(=O)CN2CCN(c3ccc(F)cc3)CC2)cc1OC,-17%,-7,-1,-12%,-23%,0%,x,x,x,x,x
Cc1ccc(S(=O)(=O)Nc2cc(C)cn(Cc3ccccc3)c2=O)cc1,-2%,12,-6,13µM*,-18%,2%,u,-13%,u,u,32µM*
CNc1nc(-c2ccccc2)[n+](-c2ccc(C)cc2)s1,u,135*,30*,13µM*,1%,22µM*,u,-15%,u,10µM*,6%
Cn1c(Cl)nc2ccccc21,1%,-3,-2,1%,4%,-3%,x,x,x,x,x
CCCCC(=O)NC(=S)Nc1nnn(CCC)n1,-6%,19,11,1.8µM*,-14%,-3%,-6%[38.3 µM],40µM*,-15%,8%,u
Cc1ccc(OCC(=O)N(Cc2ccc(Cl)cc2)Cc2ccco2)cc1C,-2%,x,x,x,x,x,x,x,x,x,x
CC(=O)c1ccc(NC(=O)CCc2c(C)nc3c(c2C)c(=O)n(C)c(=O)n3C)cc1,3%,x,x,x,x,x,x,x,x,x,x
Cc1cccc(C(=O)NC(=S)Nc2c(C)n(C)n(-c3ccccc3)c2=O)c1,-5%,x,x,x,2%,x,x,x,x,x,x
SMILES,TbPYK inhibitor,Shiga inhibitor,CHX counter,Giardia FBPA inh-1,RE007 growth inh,LmPK inh,Giardia growth,Mammalian tox,Giardia FBPA inh-2,Rabbit FBPA inh,GAPDH coupling
CCNc1ncc2nc(CCc3ccccc3)c(=O)n(C)c2n1,0%,x,x,-5%,x,x,x,x,x,x,x
C[n+]1cccc2c(Br)ccc([O-])c21,-10%,-8,-1,0.18µM*,-20%,-6%,20µM*,-16%,4µM*,13µM*,4.5µM*
CC1=NOC(=O)/C1=C\c1ccc(-c2ccc(Br)cc2C(=O)O)o1,-23%,-8,-3,5µM*,-14%,10%,-17%[38.3 µM],-1%,-12%,-10%,-7%
Cc1ccc([N+](=O)[O-])cc1NC(=S)NC(=O)c1c(Cl)cnn1C,5%,-13,8,7.9µM*,-4%,1%,12%[38.3 µM],0%,-2%,6%,-18%
Cc1ccc(S(=O)(=O)Nc2cc(C)cn(Cc3ccc(F)cc3)c2=O)cc1,2%,3,-3,16µM*,6%,0%,14%[10.4 µM],-9%,u,u,25µM*
COc1ccc(NC2c3ccccc3C(=O)N2c2ccccn2)cc1Cl (stereo not given),1%,-9,18,2%,0%,3%,x,x,x,x,x

# From PubChem
